esBAF inh = Bmi1 luciferase reporter increase in mESCs, primary screen, esBAF inhibitor project, mouse ES cells, Bmi1 luciferase knock-in, single point; 24 h; 100% = twice the neutral-well signal; reporter increase, % at 12.5 µM; 350,000 compounds, 2% hits; AID 602393, 2012; in the data active = activation above about 40%; inconclusive = no clear call, values can overlap the other calls;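 also: 0% = median of the plate's neutral control wells and 100% = double that signal; a rise in the Bmi1 reporter signal indicates esBAF inhibition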
Statin myotox sup = suppressors of statin myotoxicity in C2C12 myotubes, primary screen, cell-based, single point, plate reader; 330,000 compounds, 0.78% hits; AID 602340, 2012; rescue of ATP level, % at 7.49 µM; C2C12 myotubes + simvastatin, ATP luminescence, 48 h; scaled: DMSO 0, geranylgeraniol control 100;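 active = mean ATP rescue above about 67%, or every replicate alone reaching that limit, limit read from the data, passing the limit was not always enough; inconclusive = no clear call, values can overlap the other calls; inactive = mean under the limit and some replicate under it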;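 also: myotubes were challenged with 10 µM simvastatin during compound exposure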
GAA850 FXN act = FXN promoter activators, primary screen, cell-based, luciferase luminescence, HEK293 lucGAA850 | AID 540364, 2011 | activation, % at 6 µM | 360,000 compounds, 0.56% hits | HEK293 lucGAA850 FXN promoter luciferase reporter, 24 h; percent of 10 µM SAHA response;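 active = activation above the average of all compounds screened plus 3 SD, cutoff fixed separately per campaign, cut at about 7.5% in these data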;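 also: 0% = DMSO wells and 100% = 10 µM SAHA wells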
Wnt act = Wnt/beta-catenin pathway activators, primary screen, cell-based, plate reader, single point; 300,000 compounds, 1.2% hits; AID 743398, 2014; Wnt/beta-catenin reporter cell assay, activator; activation, % at 9.35 µM; in the data active = activation above about 30%, passing the limit was not always enough; inconclusive = no clear call, values can overlap the other calls;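 also: 0% = neutral control wells and 100% = positive control wells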
MITF TRPM1 HTS = activators of MITF-driven TRPM1 promoter reporter, primary screen, cell-based, SK-MEL-5, luciferase, single point. SK-MEL-5 TRPM1-promoter luciferase, 24 h; % of positive control, neutral wells = 0. activation, % at 12.5 µM. 300,000 compounds, 0.75% hits. AID 588334, 2011;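 active = mean activation of at least 80% with every replicate also reaching 80%; inconclusive = mean reaches 80% but some replicate falls short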;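 also: 0% = neutral control wells and 100% = parthenolide positive control wells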
* marks the source's active call; other numbers are inactive results; ? = inconclusive; . = no result given. Sampled rows, rich in hits. Any-hit rate of the full collection: about 3.3%.

SMILES	esBAF inh	Statin myotox sup	GAA850 FXN act	Wnt act	MITF TRPM1 HTS
CC(C)NC(=O)N(C)C[C@H]1Oc2ccc(NC(=O)NC3CCCCC3)cc2CC(=O)N([C@H](C)CO)C[C@@H]1C	-1.9	-3.3	.	.	.
CC(C)CC#Cc1ccc2c(c1)O[C@H](CN(C)C(=O)C1CCCCC1)[C@@H](C)CN([C@@H](C)CO)S2(=O)=O	-1.8	-4.5	.	.	.
CCn1nc(C(=O)OCC(=O)NCC(C)C)c2ccccc2c1=O	.	.	-0.3	1.5	9.0
Cc1ccc(O)c(N=Cc2ccc(C)s2)c1	58.6*	-4.3	4.1	.	0.4
Nc1nc2ccc(C(=O)Nc3ccccc3)cc2s1	50.8*	-1.7	4.6	.	32.7
O=C(CCCC(=O)c1ccc(O)cc1)c1ccc(O)cc1	29.6	-1.8	1.9	55.9*	98.0*
O=C(NCc1ccccc1)C1=C[C@H](c2ccc(Br)cc2)C[C@H](OCCCCO)O1	-4.7	0.2	-0.3	-2.4	-4.7
O=C(Nc1cc([N+](=O)[O-])ccc1O)c1cccc([N+](=O)[O-])c1	25.1	-1.1	1.3	5.6	30.7
CCOc1ccc(C(=O)Nc2ncn[nH]2)cc1	2.7	20.1	2.1	-0.9	.
O=C(Nc1nccs1)c1ccc(-c2ccc([N+](=O)[O-])cc2)o1	68.8*	-7.0	4.5	-0.7	40.3
COc1cc(OC)cc(C(=O)Nc2nnc(NC(=S)Nc3ccccc3)s2)c1	.	.	-0.4	.	-2.5
CC(C)Sc1nc2ccccc2n1CC(N)=O	-2.0	8.8	-1.7	44.3*	.
CCCNC(=O)Nc1ccc2c(c1)C(=O)N(C)C[C@@H](OC)[C@H](C)CN(Cc1cccnc1)[C@@H](C)CO2	-12.0	12.6	.	.	.
CC1Cc2cc(-c3csc(NC(=O)Cc4cccs4)n3)ccc2N1S(C)(=O)=O (configuration not stated)	.	.	-12.1	.	-19.3
Cc1ccc(S(=O)(=O)Nc2cccc3c2O[C@H](CN(C)S(=O)(=O)c2cccs2)[C@@H](C)CN([C@H](C)CO)C3=O)cc1	3.4	0.8	.	.	.
O=C(OCCOc1ccc(Br)cc1)c1cnccn1	-1.2	117.1*	0.9	.	1.0
O=C(O)c1ccc(CSc2nnc(-c3ccccc3)n2-c2ccccc2)cc1	.	.	-0.8	34.9*	-3.7
O=C(C=Cc1ccc2c(c1)OCO2)c1ccccc1	49.9*	3.2	3.2	2.0	68.3
Cc1ccc(C(C(=O)NC2CCCC2)N(Cc2cccs2)C(=O)CNC(=O)c2cccs2)o1 (configuration not stated)	-1.4	136.0*	-1.9	-1.0	6.4
O=C(C[C@@H]1CC[C@@H](NC(=O)NC2CCCCC2)[C@@H](CO)O1)NCc1ccc(Cl)cc1	-8.1	1.5	.	.	.
CNC(=O)NC(=O)Cn1cnc2sc(-c3ccccc3)cc2c1=O	.	.	0.1	1.7	.
C[C@@H]1CN([C@H](C)CO)S(=O)(=O)c2ccc(C#CC(C)(C)O)cc2O[C@@H]1CN(C)C(=O)C1CCCCC1	-1.1	-5.3	.	.	.
Cc1ccnc(N(C(=O)c2cccs2)C(=O)c2cccs2)c1	8.4	-12.6	5.0	?	30.1
O=S(=O)(c1cccs1)N1CN(Cc2ccco2)c2nc3ccccc3nc21	18.5	18.7	6.2	7.3	11.4
CO[C@H]1CN(C)C(=O)c2cc(NC(=O)NC(C)C)ccc2OC[C@@H](C)N(Cc2ccc(-c3ccccn3)cc2)C[C@@H]1C	72.1*	3.7	.	.	.
SMILES	esBAF inh	Statin myotox sup	GAA850 FXN act	Wnt act	MITF TRPM1 HTS
CC(C)c1ccc(NC(=O)[C@H]2CSCN2C(=O)[C@@H]2CCC(=O)N2)cc1	2.9	109.5*	2.5	1.4	10.2
Cn1nc(C(F)(F)F)c2cc(C(=O)Nc3ccc(F)cc3)sc21	.	.	0.5	-3.6	-10.4
O=[N+]([O-])c1cc2c(cc1/C=N/Nc1nc(Nc3ccccc3)nc(N3CCCCC3)n1)OCO2	40.0	-40.6	-2.3	-4.1	.
Cc1ccc(-c2cc3nc(C)cc(C)n3n2)cc1	59.9*	-2.9	5.0	15.5	16.0
C[C@@H]1CN([C@H](C)CO)C(=O)Cc2cc(NC(=O)Nc3ccc4c(c3)OCO4)ccc2O[C@H]1CN(C)S(=O)(=O)c1cccs1	0.3	6.2	.	.	.
O=C(Nc1nnc(-c2ccccc2)s1)c1ccccc1O	67.4*	-24.3	1.0	10.4	45.4
COc1ccc(CCC(=O)Nc2nnc(C)s2)cc1	.	.	2.5	63.3*	.
COc1ccc(NC(=O)C2CCCN(c3ncccn3)C2)cc1 (configuration not stated)	32.9	15.9	4.6	9.4	51.7
N#Cc1c(N)n(-c2ccccc2)c(=O)c2cc([N+](=O)[O-])ccc12	-8.1	-7.1	-0.7	-1.6	7.9
CCn1nnnc1SCC(=O)c1ccc2c(c1)OCCO2	?	-1.6	-2.4	12.4	15.9
COc1cccc(C(=O)Nc2ccc3c(c2)OC[C@@H](C)N(CCc2ccccc2)C[C@@H](C)[C@H](OC)CN(C)C3=O)c1	64.0*	20.3	.	.	.
CC(C)(C)c1[nH]nc2c1C(C1C=CCCC1)C(C#N)=C(N)O2 (configuration not stated)	3.0	3.0	1.1	.	.
N/C(=N\OC(=O)c1ccc(Cl)c(Cl)c1)c1cccnc1	51.8*	0.5	4.2	.	28.1
O=C(c1ccc(-c2ccccc2Cl)s1)N1CCOCC1	.	.	4.2	10.3	91.6*
COc1ccc(C(=O)c2sc(Nc3ccccc3)nc2C)cc1	14.6	0.4	3.7	1.1	20.2
Cc1ccc(S(=O)(=O)Nc2ccc3c(c2)C(=O)N([C@@H](C)CO)C[C@@H](C)[C@H](CN(C)Cc2ccncc2)OCCCC[C@H](C)O3)cc1	4.8	.	.	.	.
CNC[C@H]1Oc2ccc(NC(=O)Nc3cccc4ccccc34)cc2CC(=O)N([C@H](C)CO)C[C@@H]1C	-6.3	-39.3	.	.	.
COc1ccc(OC)c(S(=O)(=O)N2Cc3ccccc3CC2C(=O)Nc2nccs2)c1 (configuration not stated)	50.8*	-1.3	0.2	.	39.9
O=C(Nc1ccccc1)C1=C[C@@H](C2CC2)C[C@@H](OCc2ccc(CO)cc2)O1	59.5*	-0.1	7.0	?	4.7
O=C(COc1ccccc1)Nc1nnc(S(=O)(=O)N2CCCC2)s1	0.9	0.9	-0.5	-0.7	8.3
Cc1ccc(NC(=O)c2cn(-c3cccc(C)n3)cn2)cc1	26.1	-26.1	2.5	.	106.3*

Assay outcomes from PubChem.
